Values joined by “and” are separate entries in the source; they are usually repeats but may differ in a detail not shown here. Equal values may be shown once. Screen size: about 330,000 compounds; about 3,800 (1.2%) were called active. Cut-off read from the data, not from the text of the source: active = inhibition above about 15%; inconclusive = no clear call, values can overlap the other calls; inactive = below that. What follows is part of a selection rich in actives, with near analogues and random picks from the rest. Some compounds were tested as several samples or in several runs, with calls that do not always agree.

NAD-dependent protein deacylase sirtuin-5, mitochondrial (Homo sapiens), sequence (Q9NXA8 whole entry, looked up): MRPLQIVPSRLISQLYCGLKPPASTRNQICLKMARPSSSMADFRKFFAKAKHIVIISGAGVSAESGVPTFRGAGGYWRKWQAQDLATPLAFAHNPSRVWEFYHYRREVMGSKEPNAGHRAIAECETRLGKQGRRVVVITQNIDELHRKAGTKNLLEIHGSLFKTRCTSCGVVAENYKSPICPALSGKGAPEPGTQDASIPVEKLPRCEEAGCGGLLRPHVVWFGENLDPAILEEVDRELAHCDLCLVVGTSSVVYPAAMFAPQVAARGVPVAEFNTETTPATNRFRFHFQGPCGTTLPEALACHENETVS

The assay concerns the target NAD-dependent protein deacylase sirtuin-5, mitochondrial (Homo sapiens) (UniProt Q9NXA8). The assay is described as follows: blockers of sirtuin-5 deacylase activity – biochemical, fluorescence imaging, single point, set 5, primary screen (AID 652115). The settings on record: Purified SirT5, succinyl-peptide AMC, trypsin-coupled fluorescence; at 15 µM; stronger effect = higher value.
Usually inhibition stands for the drop in the measured response relative to a control, in per cent. Take `C[C@H](CO)N1C[C@H](C)[C@H](CN(C)C(=O)Nc2ccc3c(c2)OCO3)Oc2cc(C#Cc3ccncc3)ccc2S1(=O)=O`: the inhibition was -1.42% (inactive).

For the compound `CCOc1ccc(/C=C2\SC(=S)N(NC(=O)c3ccncc3)C2=O)cc1OC`, the inhibition is -1.31% (inactive). Then `O=C(C[C@H]1CC[C@@H]2[C@H](COC[C@H](O)CN2S(=O)(=O)c2ccccc2)O1)N1CCOCC1`, with -0.872% (inactive); and `O=C([C@@H]1[C@@H](CO)[C@@H]2Cn3c(ccc(-c4ccccc4)c3=O)[C@H]1N2CCC(F)(F)F)N1CCCCC1`, with -29.7% (inactive); and `COc1ccc(OC)c(CN2CCN(C(=O)CNC(=O)c3cc(C)cc(C)c3)CC2)c1`, with -1.91% (inactive). The same measure for `COc1ccccc1NC(=O)CCCc1c[nH]c2ccccc12`: -1.4% (inactive). Take `Cc1ccc(S(=O)(=O)N(C)C[C@H]2Oc3ccc(NC(=O)Cc4cn(C)c5ccccc45)cc3CC(=O)N([C@@H](C)CO)C[C@H]2C)cc1`: the inhibition was 16.9% (active). The same measure for `C/C=C/c1ccc([C@H]2[C@@H](CO)N(C(=O)C3CC3)[C@@H]2CNC(=O)NC(C)C)cc1`: -3.13% (inactive); for `CN(C)CC(=O)Nc1ccc2c(c1)[C@@H]1C[C@H](CC(=O)NCc3ccc(Cl)cc3)O[C@@H](CO)[C@@H]1O2`: 4.86% (inactive). `CCCNC(=O)N1CC(=O)N2[C@H](CO)[C@H](c3ccc(C#Cc4cccc(OC)c4)cc3)[C@H]2C1`: the inhibition was -0.038% (inactive). `COCC(=O)N1C[C@H]2[C@@H](c3ccccc31)[C@@H](CO)N2C(=O)NC(C)C`: the inhibition was 0.583% (inactive).

In the case of `C[C@@H]1CN([C@@H](C)CO)S(=O)(=O)c2ccc(-c3cccc(F)c3)cc2O[C@@H]1CN(C)S(=O)(=O)c1ccccc1`, the inhibition is 12% (inactive). The same measure for `C[C@@H]1CN([C@H](C)CO)C(=O)Cc2cc(NC(=O)Nc3ccc(F)cc3)ccc2O[C@@H]1CN(C)Cc1ccc2c(c1)OCO2`: 32.7% (active); for `CO[C@H]1CN(C)C(=O)c2cc(NC(=O)Nc3ccccc3F)ccc2OC[C@H](C)N(C)C[C@H]1C`: -12% (inactive); for `Cc1ccnc(NC(=O)c2ccc(Cl)c([N+](=O)[O-])c2)c1`: -6.51% (inactive). With `O=[N+]([O-])c1ccc(N2CCOCC2)cc1`, the inhibition was -2.77% (inactive). As for `CO/N=C(\C(=O)N[C@@H]1C(=O)N2C(C(=O)O)=C(COC(C)=O)CS[C@H]12)c1csc(N)n1` (stereo in doubt), the inhibition is -2.03% (inactive) and -4% (inactive) and 22.2% (active). The same measure for `O=C(NC1CCCC1)[C@H]1[C@H](CO)[C@H]2Cn3c(ccc(-c4ccccc4F)c3=O)[C@@H]1N2C(=O)CC1CC1`: -18.6% (inactive); for `O=C(N[C@@H]1CC[C@@H](CC(=O)N2CCc3ccccc3C2)O[C@H]1CO)C1CC1`: 3.34% (inactive).

Take `COc1cccc(C(=O)Nc2ccc3c(c2)C(=O)N(C)[C@@H]2CC[C@H](CC(=O)NCCCN4CCOCC4)O[C@H]2CO3)c1`: the inhibition was 1.19% (inactive). The same measure for `CO[C@H]1CN(C)C(=O)c2cc(NC(=O)C3CC3)ccc2OC[C@H](C)N(C(=O)CN(C)C)C[C@H]1C`: 0.163% (inactive); for `COc1ccc2c3c(n(C)c2c1)[C@H](CO)N(C(C)=O)CC31CN(C(=O)c2cnccn2)C1`: -3.27% (inactive). Regarding `COc1ccc(CN(C)C[C@@H]2OCCCC[C@@H](C)Oc3ccc(NC(=O)Nc4ccc(C(F)(F)F)cc4)cc3C(=O)N([C@H](C)CO)C[C@H]2C)cc1`, the inhibition was 6.39% (inactive). In the case of `Cc1cccnc1C(NC(=O)C1CCN(Cc2ccc(Cl)c(Cl)c2)CC1)c1ccc(Cl)cc1` (stereo unspecified), the inhibition is 0.115% (inactive). Turning to `CN(Cc1cccc2ncccc12)C(=O)CC1C(=O)NCCN1Cc1ccc(F)cc1` (stereo unspecified), the inhibition is 7.41% (inactive). The same measure for `O=C(NCC1CC1)[C@@H]1[C@@H](CO)[C@@H]2Cn3c(ccc(-c4ccccc4)c3=O)[C@H]1N2C(=O)C1CC1`: -28% (inactive); for `C[C@H]1CN([C@@H](C)CO)C(=O)c2cc(NS(C)(=O)=O)ccc2O[C@H]1CN(C)C(=O)Nc1ccc(C(F)(F)F)cc1`: -4.07% (inactive). The same measure for `Cn1cnc(CCNC(=O)C[C@@H]2CC[C@@H]3[C@H](COC[C@@H](O)CN3C(=O)Nc3ccccc3)O2)c1`: 15.8% (active); for `Cc1noc(C)c1NC(=O)N[C@H]1C=C[C@@H](CC(=O)Nc2ccccc2)O[C@H]1CO`: 1.42% (inactive). On to `Cc1ccc(C(=O)OCC(=O)N2CCCCCC2)cc1S(=O)(=O)N1CCOCC1`, for which the inhibition was 1.4% (inactive). Then `C[C@@H]1CN([C@@H](C)CO)C(=O)c2cc(NC(=O)C3CC3)ccc2O[C@H]1CN(C)C`, with 41.9% (active) and -3.15% (inactive). Consider `C[C@H]1CN([C@@H](C)CO)C(=O)c2cc(-c3ccccc3F)cnc2O[C@@H]1CN(C)C`, for which the inhibition was -1.72% (inactive). Then `CO[C@H]1CN(C)C(=O)c2ccc(NC(=O)c3ccno3)cc2OC[C@@H](C)N(S(C)(=O)=O)C[C@H]1C`, with 17% (active); and `C[C@@H]1CN([C@H](C)CO)S(=O)(=O)c2ccc(-c3cncnc3)cc2O[C@H]1CN(C)C(=O)Cc1ccccc1`, with 1.64% (inactive). Regarding `COc1cc(C2C3=C(CCCC3=O)OC3=C2C(=O)CCC3)ccc1OCC(=O)Nc1ccccc1`, the inhibition is 1.24% (inactive). Regarding `COc1ccc2c3c(n(C)c2c1)[C@@H](CO)N(C(=O)Nc1cccc(F)c1)CC31CCN(Cc2nccs2)CC1`, the inhibition was 35.6% (active). Then `COCC(=O)Nc1ccc2c(c1)C(=O)N(C)C[C@@H](OC)[C@H](C)CN(C(=O)c1ccccn1)[C@@H](C)CO2`, with 0.122% (inactive); and `C[C@H](O)C#Cc1cnc2c(c1)C(=O)N([C@@H](C)CO)C[C@H](C)[C@@H](CN(C)C(=O)c1ccccc1)O2`, with -1.59% (inactive). The same measure for `N#C[C@@H]1[C@@H](c2ccccc2C2=CCCC2)[C@H](CO)N1C(=O)NC1CCCC1`: 1.76% (inactive).

On to `COc1ccc2c3c([nH]c2c1)[C@@H](CO)N(S(C)(=O)=O)CC31CN(CC2CC2)C1`, for which the inhibition is 1.2% (inactive). For `Cc1cc(C)c2[nH]c(=O)c(CN(Cc3ccccc3)C(=S)NCCCN(C)C)cc2c1`, the inhibition is -6.33% (inactive).

For `COCC(C)n1c(SCc2ccc(C(=O)OC)o2)nc2ccccc2c1=O` (stereo unspecified), the inhibition is 1.17% (inactive). Then `CCC(=O)Nc1ccc2c(c1)C(=O)N(C)C[C@@H](OC)[C@H](C)CN(Cc1ccccc1C(=O)O)[C@@H](C)CO2`, with 2.25% (inactive).

The values above are taken from PubChem BioAssay AID652115 (Broad Institute, 2013).
